Sampled rows, rich in hits. Any-hit rate of the full collection: about 19%.
ASM inhibitor: human S-ASM enzyme inhibition; P17405; placental ASM, HMU-PC fluorogenic substrate, 60 min; Potency, µM (highest dose often 57.5 µM), most hits filed as inhibitors; 0.006% of 340,000 active; AID 504937
Target sequence (P17405 47-631 limits assumed): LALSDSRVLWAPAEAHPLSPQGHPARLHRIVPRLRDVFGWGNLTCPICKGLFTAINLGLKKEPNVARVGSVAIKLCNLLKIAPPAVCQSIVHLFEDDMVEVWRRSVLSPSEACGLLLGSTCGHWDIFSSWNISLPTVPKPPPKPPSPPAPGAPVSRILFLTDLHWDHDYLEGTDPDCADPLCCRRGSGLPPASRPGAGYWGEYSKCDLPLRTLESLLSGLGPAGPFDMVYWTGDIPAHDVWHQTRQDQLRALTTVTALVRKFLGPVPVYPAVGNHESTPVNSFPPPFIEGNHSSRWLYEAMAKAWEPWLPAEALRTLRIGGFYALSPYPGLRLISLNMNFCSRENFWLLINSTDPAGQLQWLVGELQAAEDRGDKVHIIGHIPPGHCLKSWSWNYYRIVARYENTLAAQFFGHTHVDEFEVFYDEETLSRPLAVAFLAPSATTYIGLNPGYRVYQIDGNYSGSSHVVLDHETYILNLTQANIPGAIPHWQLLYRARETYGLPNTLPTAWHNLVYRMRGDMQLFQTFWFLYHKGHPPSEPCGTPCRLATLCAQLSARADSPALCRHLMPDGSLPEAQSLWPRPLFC
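qHTS format. ASM enzyme prepared from human placenta hydrolyses the fluorogenic substrate HMU-PC0 (9 uM final) over 60 min at 37 °C after a 10 min compound preincubation.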
DT40 TDP1 CPT: DT40-hTDP1 cell growth loss with CPT; AID 686979; Potency, µM (titrated, usually from 46.2 µM), most hits filed as inhibitors; 12% of 420,000 active; chicken DT40 Tdp1-/-;hTDP1 cells + 20 nM CPT, ATP luminescence, 48 h; note: nearly all actives have a fitted effect of over 55% in size
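Chicken DT40 Tdp1-/- cells stably complemented with human TDP1 were seeded at 400 cells/well in medium containing 20 nM camptothecin, exposed to pin-transferred compounds, and grown at 37 °C for at least 48 hr. Viability was read as ATP luminescence.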
TDP1 cell noCPT: qHTS for Inhibitors of human tyrosyl-DNA phosphodiesterase 1 (TDP1): qHTS in cells in absence of CPT; AID 686978, 2013; Potency, µM (top dose mostly 46.2 µM), actives largely listed as inhibitors; 15% of 420,000 active; DT40 Tdp1-/- hTDP1 cells, no CPT, ATP luminescence, 48 h; note: nearly all actives have a fitted effect of over 55% in size
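Chicken DT40 Tdp1-/- cells stably complemented with human TDP1 were seeded at 400 cells/well with DMSO in place of 20 nM camptothecin. After compound pinning, cells grew at least 48 hr at 37 °C; viability read by CellTiter-Glo luminescence.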
TGFb inhibitor: inhibitors of TGF-b signaling | HepG2 CAGA-GFP TGF-b/SMAD3 reporter, GFP fluorescence, 18 h; TGF-beta stimulated, 500 pg/mL final | Potency, µM (doses to about 46.1 µM), actives largely listed as inhibitors | 1.2% of 410,000 active; note: nearly all actives have a fitted effect of over 65% in size
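TGF-beta reporter screen: HEPG2 CAGA-GFP, 1% FBS, 500 pg/mL TGF-beta final, 18 h; per-cell GFP summed per well; curves fitted and categorized by class.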
IL-1B inflam inh: blocks inflammasome-driven IL-1 beta release | THP-1 LPS/ATP IL-1B secretion, AlphaLISA, 16 h; active compounds read low | activity change, % at 57.5 µM | 4.7% of 360,000 active; in the data active = activity change below about -50%; inconclusive = mostly about -30% to -49%
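Secreted IL-1B measured by AlphaLISA bead assay after 16 h compound exposure of THP-1 cells; compounds (final up to 57.5 uM) added 1 h before LPS (250 ng/mL) and ATP (1.25 mM) stimulation; lower signal means less secretion.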
HepG2 viability: kills HepG2 cells in TGF-b inhibitor counter-screen; AID 588856; 0.76% of 410,000 active; HepG2 CAGA-GFP viability, ATP luminescence, 18 h; Potency, µM (top dose mostly 46.1 µM), most hits filed as cytotoxic
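HepG2 CAGA-GFP cells (1000/well, DMEM with 1% FBS) received compound, then TGF-beta at 500 pg/mL final, and were incubated 18 hours at 37 degrees C. Viability was read by CellTiter-Glo luminescence. Media-only wells were set as complete cell-killing and DMSO as no toxicity.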
Hits are given with their value; – = inactive; ? = inconclusive; · = no result given. Unless noted, calls come from the whole dose curve; as a rule, active = well fitted curve in the direction sought with a large enough effect; inconclusive = small, poorly fitted or top-dose-only effect, or another doubt; inactive = no such curve, though single readings can be large; an effect the other way counts as inactive or inconclusive.

SMILES	ASM inhibitor	DT40 TDP1 CPT	TDP1 cell noCPT	TGFb inhibitor	IL-1B inflam inh	HepG2 viability
C[C@H](CO)N1C[C@H](C)[C@H](CN(C)Cc2ccccc2)Oc2ccc(NC(=O)Nc3ccc(F)cc3)cc2C1=O	–	?	?	?	–	–
Cc1cc2c(cc(C(=O)OC(C)C(=O)NCc3ccc(F)cc3)n2C)o1 (stereo not given)	–	–	–	–	–	–
O=S1(=O)CC(O)C(N(CCO)C(=S)Nc2ccccc2)C1 (stereo not given)	–	–	–	–	–	–
NC(=S)N/N=C1\c2ccccc2-c2c(C(=O)O)cccc21	–	–	–	–	–	–
O=C(Nc1ccccc1F)c1cnc(N2CCCCC2)c2ccccc12	·	16.4µM	23.1µM	–	·	–
NC(c1ccccc1)c1csc(Nc2ccccn2)n1 (stereo not given)	·	?	21µM	?	?	–
C=C1CCN(C(CC(C)C)C(=O)NCCCc2ccccc2)S(=O)(=O)c2ccccc21 (stereo not given)	·	·	·	11µM	·	–
COCCNC(=O)C1(C)CCN(C(=O)c2ccc3c(c2)C(C)(C)CCC3(C)C)C1 (stereo not given)	·	?	26µM	–	–	–
O=C(C1=COCCO1)N1CCN(S(=O)(=O)c2cccc(F)c2)CC1	–	–	–	–	–	–
CCN(CC)c1ccc(/C=C2\CCC(/C=C(\C#N)C(=O)Nc3ccccc3F)=C2N2CCOCC2)cc1	–	6.5µM	2.3µM	–	–	–
Cc1ccc(-c2ccc(CN3C(C)C(=O)N(Cc4cn(Cc5ccco5)nn4)CCS3(=O)=O)cc2)cc1 (stereo not given)	·	?	?	?	–	–
CN(C(=O)Cn1c(Cl)nc2c1c(=O)n(C)c(=O)n2C)C1CCS(=O)(=O)C1 (stereo not given)	–	–	–	–	–	–
CCOc1ccc(NC(=O)CSc2n[nH]c(=O)n2-c2ccccc2)cc1	–	–	–	–	–	–
CCN(CC)c1ccc(/C=N/NC(=O)c2ccco2)c(O)c1	–	5.17µM	2.59µM	?	–	–
CC(C)=NNc1ncnc2nc[nH]c12	–	21µM	15µM	–	–	–
O=C1CCN(Cc2ccc([N+](=O)[O-])cc2)CCN1[C@H](CO)c1ccccc1	–	?	–	–	–	–
COc1cccc(CNn2c(-c3cccc(C)c3)nc3ccccc3c2=O)c1	–	?	18.4µM	?	-70.7	–
CC1CCCC(C)N1NC(=S)Nc1ccc(OC(F)F)cc1 (stereo not given)	–	20.6µM	?	–	–	–
COc1cc2c3c(c1)c(N=NC(N)=S)c(O)n3C(C)(C)C=C2C	–	4.61µM	5.17µM	–	–	–
C=CCn1c(SCC(=O)NCc2ccco2)nc2sc3c(c2c1=O)CCCC3	–	–	–	–	–	–
CCCCn1c(N)c(N(CCOC)C(=O)COC(=O)CCOc2ccc(C)cc2)c(=O)[nH]c1=O	–	–	–	–	–	–
CC(CNC(=S)Nc1cc(F)cc(F)c1)CSc1ccc(Cl)cc1 (stereo not given)	–	?	26µM	18µM	-97	–
O=C(/C=C/c1ccccc1)NC(NC(=S)Nc1ccc(Cl)cc1Cl)C(Cl)(Cl)Cl (stereo not given)	·	20.6µM	18.4µM	?	–	–
CN1C(=O)C(O)(CC(=O)c2ccncc2)c2ccccc21 (stereo not given)	–	?	?	–	-53	–
CC/C(=N\NC(=S)Nc1ccc(OC)cc1)c1ccc(OC(F)F)cc1	–	2.91µM	5.8µM	–	–	–
SMILES	ASM inhibitor	DT40 TDP1 CPT	TDP1 cell noCPT	TGFb inhibitor	IL-1B inflam inh	HepG2 viability
C/C(=N\NC(=O)c1cc2ccccc2cc1O)c1ccc(C)o1	–	18µM	15µM	?	–	–
COc1ccc2nc(-c3ccccc3)cc(C(=O)OCC(=O)NC3CC3)c2c1	·	–	–	–	–	–
CCOc1ccc(-c2cc(C(=O)N3CCN(c4ccccn4)CC3)c3ccccc3n2)cc1	–	5.8µM	9.2µM	–	–	–
O=S(=O)(Nc1ccc(C(F)(F)F)cc1)c1cnc[nH]1	–	18µM	23µM	–	–	–
CN(C(=O)c1cc2c(s1)-c1ccccc1S(=O)(=O)C2)c1ccccc1F	–	–	?	?	–	–
O=C(CSc1ncnc2c1cnn2-c1ccccc1)NCC1CCCO1 (stereo not given)	–	?	?	–	–	–
COCCCNC(=O)C1CCN(C(=O)c2ccc(-n3ccc4ccccc43)s2)CC1	·	18µM	16µM	–	·	–
COc1ccc2c(c1)c(CC(=O)Nc1ccc(C(C)=O)cc1)c(C)n2C(=O)c1ccc(Cl)cc1	–	20.6µM	16.4µM	–	–	–
O=C(CCC1N=C2c3ccccc3N=C(SCC(=O)Nc3cccc(Cl)c3)N2C1=O)NCc1ccco1 (stereo not given)	·	?	?	–	·	–
CN(C)Cc1cc(O)c(CN(C)C)cc1O	–	2.59µM	3.66µM	–	–	–
CCc1ccc(-c2nc(CN3CCC(C(=O)NCCc4ccc(C)cc4)CC3)c(C)o2)cc1	·	–	?	?	·	–
CC(=O)NCCC(=O)Nc1ccc(C(N)=O)cc1	–	–	–	–	–	–
COCCn1c(=O)cnc2cnc(N(C)C)nc21	·	–	–	·	·	·
Cc1ccc(NC(=S)NCCC(c2ccccc2)c2ccccc2)c(C)c1	–	23µM	16µM	?	–	–
Cc1ccc(C)c2[nH]c(=O)c(CN(CCCN(C)C)C(=O)NCc3ccccc3)cc12	–	?	23µM	–	?	–
CN(CC(=O)Nc1ccc(N2CCOCC2)cc1)C(=O)c1cc(F)c(F)cc1Cl	–	–	–	–	–	–
Cc1cc(C(=O)N2CCCC(C)(C(=O)NS(=O)(=O)C3CC3)C2)n(C(C)(C)C)n1 (stereo not given)	·	8.2µM	5.2µM	–	–	–
Clc1cccc(-c2nnc(CN3CCN(c4ccccn4)CC3)o2)c1	·	–	–	–	·	–
CC(C)(C)C1CCC(OCC(O)CN2CCN(c3ccccc3)CC2)CC1 (stereo not given)	–	?	?	–	–	–

Assay outcomes deposited in PubChem by National Center for Advancing Translational Sciences (NCATS).
